Reference: the supplement of paper PMC10849652
The full data set covers some 8,800 targets. This sample favours those with a hit. About 0.5% of all pairs of compound and target were hits.

Tests used:
Assay in all cases: log2 fold change, soluble protein after heating vs DMSO (PISA); higher = thermal stabilisation; K562 lysate, 10 uM; active = over 0.2 and 3.5 SD of the protein, either way, in both replicates (recomputed)
sotrastaurin = compound: CN1CCN(c2nc(C3=C(c4c[nH]c5ccccc45)C(=O)NC3=O)c3ccccc3n2)CC1 [sotrastaurin]
How it was run: (§1)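 K562 pellets were dounce-homogenised in PBS pH 7.4 with 1 mM MgCl2, and the crude extract at 1 mg/mL protein was treated with 10 μM compound for 30 min. Aliquots were heated for 3 min across 48°C-58°C, pooled, and brought to 0.5% NP-40 at 4°C; soluble protein was the supernatant after 21,000xg for 90 min. Soluble protein was quantified by TMTpro 16plex LC-MS/MS with channel sums equalised, and reported as log2 fold change in thermal stability against DMSO controls, with values from duplicates.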

barasertib = compound: CCN(CCCOc1ccc2c(Nc3cc(CC(=O)Nc4cccc(F)c4)[nH]n3)ncnc2c1)CCOP(=O)(O)O [barasertib]
How it was run: as §1

vemurafenib = compound: CCCS(=O)(=O)Nc1ccc(F)c(C(=O)c2c[nH]c3ncc(-c4ccc(Cl)cc4)cc23)c1F [vemurafenib]
How it was run: as §1

[1] = compound: CC[C@@H]1C(=O)N(C)c2cnc(Nc3ccc(C(=O)NC4CCN(C)CC4)cc3OC)nc2N1C1CCCC1
How it was run: as §1

[2] = compound: CCn1c(C(=O)N(C2CC2)C2CC2)cc2c3c(ncn3C)c(Nc3cc(C)n(C)n3)nc21
How it was run: as §1

[3] = compound: CCn1cc(-c2ccnc3[nH]c(-c4cccc(CN(C)C)c4)cc23)c(-c2ccc(NC(=O)N(C)C)cc2)n1
How it was run: as §1

[4] = compound: CN1CCC(CNc2ccc3ncc(-c4cccc(OC(F)(F)F)c4)n3n2)CC1
How it was run: as §1

alvocidib = compound: CN1CC[C@H](c2c(O)cc(O)c3c(=O)cc(-c4ccccc4Cl)oc23)[C@H](O)C1 [alvocidib]
How it was run: as §1

Tubastatin A = compound: CN1CCc2c(c3ccccc3n2Cc2ccc(C(=O)NO)cc2)C1 [Tubastatin A]
How it was run: as §1

defactinib = compound: CNC(=O)c1ccc(Nc2ncc(C(F)(F)F)c(NCc3nccnc3N(C)S(C)(=O)=O)n2)cc1 [defactinib]
How it was run: as §1

encorafenib = compound: COC(=O)N[C@@H](C)CNc1nccc(-c2cn(C(C)C)nc2-c2cc(Cl)cc(NS(C)(=O)=O)c2F)n1 [encorafenib]
How it was run: as §1

[5] = compound: COC(=O)[C@H](CCSC)NC(=O)C1=C(C=C(C=C1)NC[C@H](CS)N)C2=CC=CC=C2
How it was run: as §1

alisertib = compound: COc1cc(Nc2ncc3c(n2)-c2ccc(Cl)cc2C(c2c(F)cccc2OC)=NC3)ccc1C(=O)O [alisertib]
How it was run: as §1

gefitinib = compound: COc1cc2ncnc(Nc3ccc(F)c(Cl)c3)c2cc1OCCCN1CCOCC1 [gefitinib]
How it was run: as §1

saracatinib = compound: CN1CCN(CCOc2cc(OC3CCOCC3)c3c(Nc4c(Cl)ccc5c4OCO5)ncnc3c2)CC1 [saracatinib]
How it was run: as §1

[6] = compound: CNC(=O)C1=CC=CC=C1NC2=NC(=NC=C2Cl)NC3=C(C=C(C=C3)N4CCOCC4)OC
How it was run: as §1

[7] = compound: CNc1nc(-c2ccc3c(N)n[nH]c3c2)cc(N2C[C@@H](C(=O)NC3CCCCC3)CC[C@H]2C)n1
How it was run: as §1

[8] = compound: CCCS(=O)(=O)Nc1ccc(F)c(C(=O)c2c[nH]c3ncc(Cl)cc23)c1F
How it was run: as §1

volasertib = compound: CC[C@@H]1C(=O)N(C)c2cnc(Nc3ccc(C(=O)N[C@H]4CC[C@H](N5CCN(CC6CC6)CC5)CC4)cc3OC)nc2N1C(C)C [volasertib]
How it was run: as §1

[9] = compound: COc1cc2nc(-c3cc(F)ccc3O)nc(N[C@@H]3CNC[C@H]3C(C)(C)O)c2cc1OC
How it was run: as §1

Measured: log2 fold change

RBM4 isoform 3 (UniProt Q9BWF3)
inactive: sotrastaurin 0.074

RLIM (UniProt Q9NVW2)
inactive: barasertib 0.065 | sotrastaurin -0.055

RUFY2 isoform 1 (UniProt Q8WXA3)
inactive: vemurafenib 0.01 | barasertib -0.206 | [1] 0.038 | [2] -0.026 | [3] -0.009 | [4] -0.178 | sotrastaurin 0.001 | alvocidib 0.01 | Tubastatin A 0.074 | defactinib 0.066 | encorafenib 0.13 | [5] -0.031 | alisertib 0.003 | gefitinib 0.053

SEC16A isoform 2 (UniProt O15027)
inactive: [2] -0.204 | Tubastatin A 0.023

SEMA4G isoform 2 (UniProt Q9NTN9)
Chain of UniProt Q9NTN9 (Q9NTN9 whole entry, looked up): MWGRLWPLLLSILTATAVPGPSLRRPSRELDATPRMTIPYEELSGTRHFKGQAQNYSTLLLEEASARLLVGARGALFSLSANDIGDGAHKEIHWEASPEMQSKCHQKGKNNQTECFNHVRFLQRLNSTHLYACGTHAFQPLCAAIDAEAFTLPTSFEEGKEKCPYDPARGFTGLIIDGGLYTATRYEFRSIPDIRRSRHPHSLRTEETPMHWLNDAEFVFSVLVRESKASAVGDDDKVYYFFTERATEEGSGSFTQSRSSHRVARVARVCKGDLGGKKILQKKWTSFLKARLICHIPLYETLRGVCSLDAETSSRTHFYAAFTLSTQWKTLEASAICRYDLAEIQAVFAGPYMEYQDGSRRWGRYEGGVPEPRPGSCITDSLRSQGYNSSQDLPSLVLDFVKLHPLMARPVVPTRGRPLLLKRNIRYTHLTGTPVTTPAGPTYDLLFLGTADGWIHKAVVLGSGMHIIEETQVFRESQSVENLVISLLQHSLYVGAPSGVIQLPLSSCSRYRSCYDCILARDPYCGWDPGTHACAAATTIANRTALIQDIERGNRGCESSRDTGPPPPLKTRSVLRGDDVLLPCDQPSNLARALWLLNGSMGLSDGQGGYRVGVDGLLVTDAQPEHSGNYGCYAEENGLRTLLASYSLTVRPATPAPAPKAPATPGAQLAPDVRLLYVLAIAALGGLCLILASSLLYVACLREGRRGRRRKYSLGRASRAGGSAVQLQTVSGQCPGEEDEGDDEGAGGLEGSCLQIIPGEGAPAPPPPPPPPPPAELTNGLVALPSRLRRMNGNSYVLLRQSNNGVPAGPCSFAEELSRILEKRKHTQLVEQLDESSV
inactive: vemurafenib 0.042 | [1] -0.059 | [3] -0.072 | [4] 0.04 | saracatinib -0.227 | sotrastaurin 0.004 | alvocidib -0.116 | [6] 0.122 | defactinib -0.047 | [7] 0.143 | encorafenib -0.193 | [5] 0.215

QSER1, A0A3B3IRW6
inactive: vemurafenib -0.042 | [8] 0.045 | [1] -0.044 | volasertib -0.028 | [2] 0.043 | saracatinib -0.036 | sotrastaurin -0.014 | Tubastatin A -0.122 | [6] 0.014 | defactinib 0.019 | [7] -0.035 | encorafenib 0.059 | [5] 0.183 | alisertib 0.025 | [9] -0.004 | gefitinib -0.021

RECQL4 (UniProt O94761)
inactive: vemurafenib -0.019 | barasertib 0.1 | [1] 0.054 | [2] 0.043 | [3] -0.254 | [4] -0.026 | saracatinib 0.043 | sotrastaurin -0.017 | alvocidib 0.042 | Tubastatin A -0.045 | [6] 0.104 | defactinib 0.049 | [7] -0.02 | encorafenib 0.023 | [5] 0.056 | alisertib 0.028 | gefitinib 0.065

RNF24 isoform 2 (UniProt Q9Y225)
Chain of UniProt Q9Y225 (Q9Y225 whole entry, looked up): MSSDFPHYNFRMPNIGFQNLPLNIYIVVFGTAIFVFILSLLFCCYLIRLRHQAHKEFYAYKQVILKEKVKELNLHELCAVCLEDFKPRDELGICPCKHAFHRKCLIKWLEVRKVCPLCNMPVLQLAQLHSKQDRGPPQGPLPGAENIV
inactive: barasertib 0.122 | [3] 0.033 | [4] -0.084 | sotrastaurin 0.025 | alvocidib 0.079 | [6] 0.003 | alisertib -0.113 | gefitinib -0.108

SCNM1 (UniProt Q9BWG6)
Chain of UniProt Q9BWG6 (Q9BWG6 whole entry, looked up): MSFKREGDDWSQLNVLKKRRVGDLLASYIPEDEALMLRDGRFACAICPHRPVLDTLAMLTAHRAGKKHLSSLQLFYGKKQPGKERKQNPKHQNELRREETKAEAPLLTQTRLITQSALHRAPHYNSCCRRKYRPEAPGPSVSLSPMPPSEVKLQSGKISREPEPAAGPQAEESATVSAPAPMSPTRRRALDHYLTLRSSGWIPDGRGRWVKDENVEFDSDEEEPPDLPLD
active: volasertib 0.372
inactive: [8] 0.012 | [1] 0.122 | [2] 0.099 | [3] -0.033 | [4] -0.005 | saracatinib -0.092 | sotrastaurin -0.023 | alvocidib -0.005 | Tubastatin A 0.035 | [6] 0.117 | [7] 0.127 | encorafenib 0.115 | [5] -0.311 | alisertib 0.035 | [9] 0.15 | gefitinib 0.114

RPS6KA5 (UniProt O75582)
Chain of UniProt O75582 (O75582 whole entry, looked up): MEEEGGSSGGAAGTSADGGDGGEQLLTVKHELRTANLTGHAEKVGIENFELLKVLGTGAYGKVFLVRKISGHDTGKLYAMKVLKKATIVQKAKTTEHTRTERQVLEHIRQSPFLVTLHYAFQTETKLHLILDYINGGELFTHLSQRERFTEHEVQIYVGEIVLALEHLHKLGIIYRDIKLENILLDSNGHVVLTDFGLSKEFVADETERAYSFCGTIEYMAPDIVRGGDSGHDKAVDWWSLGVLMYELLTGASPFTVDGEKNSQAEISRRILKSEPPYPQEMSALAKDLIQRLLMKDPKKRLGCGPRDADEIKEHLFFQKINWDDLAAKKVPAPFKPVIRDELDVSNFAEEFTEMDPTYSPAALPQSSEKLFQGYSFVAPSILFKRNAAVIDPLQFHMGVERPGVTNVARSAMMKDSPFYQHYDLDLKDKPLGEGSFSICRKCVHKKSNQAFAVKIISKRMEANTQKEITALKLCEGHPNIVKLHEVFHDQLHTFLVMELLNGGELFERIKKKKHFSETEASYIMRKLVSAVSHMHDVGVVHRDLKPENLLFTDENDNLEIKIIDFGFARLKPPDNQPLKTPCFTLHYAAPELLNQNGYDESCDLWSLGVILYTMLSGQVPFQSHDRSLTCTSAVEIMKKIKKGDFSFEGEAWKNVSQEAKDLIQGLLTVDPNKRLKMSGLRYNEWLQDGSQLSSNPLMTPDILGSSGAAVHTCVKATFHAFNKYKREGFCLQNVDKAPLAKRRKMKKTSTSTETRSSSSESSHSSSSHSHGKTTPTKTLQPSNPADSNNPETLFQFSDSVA
inactive: vemurafenib -0.048 | [8] -0.073 | [1] 0.059 | volasertib -0.182 | [2] 0.005 | [3] -0.116 | [4] 0.087 | saracatinib -0.071 | sotrastaurin 0.185 | alvocidib 0.193 | Tubastatin A -0.239 | [6] 0.009 | defactinib 0.019 | [7] 0.072 | encorafenib 0.054 | [5] -0.005 | alisertib 0.041 | [9] 0.104 | gefitinib 0.11

RDH11 (UniProt Q8TC12)
Chain of UniProt Q8TC12 (Q8TC12 whole entry, looked up): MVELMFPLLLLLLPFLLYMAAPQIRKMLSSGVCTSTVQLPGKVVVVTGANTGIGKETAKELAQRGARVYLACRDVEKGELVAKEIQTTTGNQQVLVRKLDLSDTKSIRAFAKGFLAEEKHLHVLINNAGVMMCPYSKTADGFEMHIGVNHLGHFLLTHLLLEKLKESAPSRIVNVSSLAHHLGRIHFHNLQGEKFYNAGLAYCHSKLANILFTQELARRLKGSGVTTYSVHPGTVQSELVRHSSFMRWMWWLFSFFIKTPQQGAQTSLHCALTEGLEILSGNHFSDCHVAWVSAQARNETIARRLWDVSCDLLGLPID
inactive: vemurafenib 0.055 | [8] 0.088 | [1] -0.115 | volasertib -0.13 | [2] 0.069 | [3] -0.213 | [4] 0.082 | saracatinib 0.021 | sotrastaurin 0.022 | alvocidib -0.071 | Tubastatin A 0.031 | [6] 0.011 | defactinib 0 | [7] 0.1 | encorafenib 0.092 | [5] 0.149 | alisertib -0.009 | [9] 0.082 | gefitinib -0.019

RNPC3 (UniProt Q96LT9)
inactive: [8] -0.02 | volasertib 0.019 | [2] -0.119 | [3] -0.009 | [4] -0.032 | saracatinib -0.022 | sotrastaurin -0.074 | alvocidib 0.012 | Tubastatin A -0.099 | [6] -0.047 | [7] 0.082 | alisertib 0.118 | [9] 0.056 | gefitinib -0.08

RBBP7 (UniProt C9J7L0)
inactive: alisertib 0.089 | gefitinib -0.058

RAD54L (UniProt Q92698)
Chain of UniProt Q92698 (Q92698 whole entry, looked up): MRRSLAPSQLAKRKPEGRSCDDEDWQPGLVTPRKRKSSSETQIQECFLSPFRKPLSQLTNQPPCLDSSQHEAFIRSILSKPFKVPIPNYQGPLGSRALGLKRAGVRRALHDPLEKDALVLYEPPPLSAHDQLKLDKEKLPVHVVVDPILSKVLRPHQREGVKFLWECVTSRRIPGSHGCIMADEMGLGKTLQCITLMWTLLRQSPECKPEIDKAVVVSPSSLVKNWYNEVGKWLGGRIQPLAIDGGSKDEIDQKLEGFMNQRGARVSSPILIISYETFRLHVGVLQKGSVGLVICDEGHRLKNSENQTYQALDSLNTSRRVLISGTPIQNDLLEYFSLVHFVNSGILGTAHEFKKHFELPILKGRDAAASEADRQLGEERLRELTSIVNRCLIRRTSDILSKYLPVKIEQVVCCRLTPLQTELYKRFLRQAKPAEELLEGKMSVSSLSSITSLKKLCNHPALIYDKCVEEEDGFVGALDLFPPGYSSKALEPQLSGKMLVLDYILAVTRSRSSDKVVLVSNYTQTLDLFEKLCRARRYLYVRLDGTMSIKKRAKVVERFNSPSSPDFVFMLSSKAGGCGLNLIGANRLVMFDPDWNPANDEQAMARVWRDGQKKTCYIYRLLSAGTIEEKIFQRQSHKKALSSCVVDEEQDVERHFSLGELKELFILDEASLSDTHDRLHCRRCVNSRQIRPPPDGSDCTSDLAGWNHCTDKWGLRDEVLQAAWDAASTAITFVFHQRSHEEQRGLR
active: [3] -2.19
inactive: [8] -0.054 | barasertib 0.012 | volasertib 0.015 | [2] 0.005 | [4] 0.648 | saracatinib 0.095 | alvocidib -0.673 | Tubastatin A 0 | [6] 0.013 | [7] -0.132 | alisertib -0.022 | [9] -0.041 | gefitinib 0

RHOU (UniProt Q7L0Q8)
inactive: vemurafenib -0.04 | [8] -0.059 | [1] -0.122 | volasertib 0.008 | [2] -0.006 | [3] 0.173 | [4] 0.015 | saracatinib -0.027 | sotrastaurin 0.036 | alvocidib 0.007 | Tubastatin A 0.005 | [6] -0.036 | defactinib -0.073 | [7] -0.17 | encorafenib -0.088 | [5] 0.164 | alisertib -0.014 | [9] 0.024 | gefitinib -0.017

RNF17 (UniProt Q9BXT8)
inactive: [8] 0.022 | barasertib 0.133 | [1] 0.099 | volasertib 0.066 | [2] -0.035 | [3] 0.113 | [4] -0.421 | saracatinib 0.257 | sotrastaurin 0.046 | alvocidib -0.006 | Tubastatin A 0.079 | [6] 0.096 | [7] -0.183 | encorafenib 0.061 | [5] -0.032 | [9] -0.057

RFWD3 (UniProt Q6PCD5)
Chain of UniProt Q6PCD5 (Q6PCD5 whole entry, looked up): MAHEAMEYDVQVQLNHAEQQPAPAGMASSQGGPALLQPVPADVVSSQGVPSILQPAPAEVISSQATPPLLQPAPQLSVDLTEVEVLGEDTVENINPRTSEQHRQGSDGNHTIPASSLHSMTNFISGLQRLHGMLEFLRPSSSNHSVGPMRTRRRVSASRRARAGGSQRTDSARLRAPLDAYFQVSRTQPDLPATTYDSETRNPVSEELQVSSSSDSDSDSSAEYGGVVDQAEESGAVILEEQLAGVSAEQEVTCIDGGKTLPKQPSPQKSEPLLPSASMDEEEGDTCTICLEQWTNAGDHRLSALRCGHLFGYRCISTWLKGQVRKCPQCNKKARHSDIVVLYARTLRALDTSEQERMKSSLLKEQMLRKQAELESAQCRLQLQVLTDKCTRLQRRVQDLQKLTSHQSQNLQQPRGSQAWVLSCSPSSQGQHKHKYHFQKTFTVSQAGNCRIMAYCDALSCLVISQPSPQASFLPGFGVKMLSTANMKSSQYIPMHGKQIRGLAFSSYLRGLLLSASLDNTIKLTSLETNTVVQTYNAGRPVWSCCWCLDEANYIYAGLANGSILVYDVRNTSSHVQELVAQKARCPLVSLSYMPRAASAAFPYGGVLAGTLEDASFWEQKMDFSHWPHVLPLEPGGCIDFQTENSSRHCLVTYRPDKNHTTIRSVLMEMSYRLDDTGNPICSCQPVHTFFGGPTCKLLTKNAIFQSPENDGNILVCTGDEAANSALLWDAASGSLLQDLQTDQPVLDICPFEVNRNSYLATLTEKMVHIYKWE
inactive: vemurafenib -0.073 | barasertib 0.004 | [1] -0.011 | [2] -0.062 | [3] -0.087 | [4] -0.055 | saracatinib -0.036 | sotrastaurin -0.017 | alvocidib -0.057 | Tubastatin A 0.065 | [6] 0.051 | defactinib 0.082 | [7] -0.057 | encorafenib 0.1 | [5] -0.052 | alisertib 0.114 | gefitinib -0.057

ROBO2 isoform 3 (UniProt Q9HCK4)
inactive: [8] 0.071 | volasertib 0.045 | sotrastaurin -0.001 | Tubastatin A -0.009 | [6] 0.03 | [9] 0.009
active: [2] 0.523

S100A6 (UniProt P06703)
active: saracatinib 0.715
inactive: vemurafenib 0.036 | [8] 0.124 | [1] -0.027 | volasertib 0.048 | [2] -0.094 | [3] 0.03 | [4] -0.139 | sotrastaurin -0.033 | alvocidib 0.084 | Tubastatin A -0.044 | [6] 0.018 | defactinib -0.017 | [7] -0.126 | encorafenib -0.173 | [5] 0.023 | [9] -0.038

RNF2 (UniProt Q99496)
Chain of UniProt Q99496 (Q99496 whole entry, looked up): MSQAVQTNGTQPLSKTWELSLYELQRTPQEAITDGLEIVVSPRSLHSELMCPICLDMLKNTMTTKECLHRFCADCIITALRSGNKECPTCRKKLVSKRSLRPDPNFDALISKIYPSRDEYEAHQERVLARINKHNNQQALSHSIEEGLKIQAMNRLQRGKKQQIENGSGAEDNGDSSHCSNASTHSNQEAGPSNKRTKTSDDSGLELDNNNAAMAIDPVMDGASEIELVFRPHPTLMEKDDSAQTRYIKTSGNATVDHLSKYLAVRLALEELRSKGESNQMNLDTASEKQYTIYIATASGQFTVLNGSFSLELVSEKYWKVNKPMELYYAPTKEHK
inactive: vemurafenib -0.03 | [1] -0.03 | [2] 0.061 | saracatinib -0.004 | sotrastaurin -0.002 | alvocidib 0.359 | Tubastatin A -0.008 | [6] 0.067 | defactinib 0.034 | [7] 0.018 | encorafenib 0.054 | [5] -0.076 | alisertib -0.125 | gefitinib -0.038
active: [3] 0.557 | [4] -0.399

SEC16A isoform 3 (UniProt O15027)
inactive: [2] 0.231 | saracatinib 0.068 | Tubastatin A -0.008 | [7] 0.023

RAD17 (UniProt O75943)
Chain of UniProt O75943 (O75943 whole entry, looked up): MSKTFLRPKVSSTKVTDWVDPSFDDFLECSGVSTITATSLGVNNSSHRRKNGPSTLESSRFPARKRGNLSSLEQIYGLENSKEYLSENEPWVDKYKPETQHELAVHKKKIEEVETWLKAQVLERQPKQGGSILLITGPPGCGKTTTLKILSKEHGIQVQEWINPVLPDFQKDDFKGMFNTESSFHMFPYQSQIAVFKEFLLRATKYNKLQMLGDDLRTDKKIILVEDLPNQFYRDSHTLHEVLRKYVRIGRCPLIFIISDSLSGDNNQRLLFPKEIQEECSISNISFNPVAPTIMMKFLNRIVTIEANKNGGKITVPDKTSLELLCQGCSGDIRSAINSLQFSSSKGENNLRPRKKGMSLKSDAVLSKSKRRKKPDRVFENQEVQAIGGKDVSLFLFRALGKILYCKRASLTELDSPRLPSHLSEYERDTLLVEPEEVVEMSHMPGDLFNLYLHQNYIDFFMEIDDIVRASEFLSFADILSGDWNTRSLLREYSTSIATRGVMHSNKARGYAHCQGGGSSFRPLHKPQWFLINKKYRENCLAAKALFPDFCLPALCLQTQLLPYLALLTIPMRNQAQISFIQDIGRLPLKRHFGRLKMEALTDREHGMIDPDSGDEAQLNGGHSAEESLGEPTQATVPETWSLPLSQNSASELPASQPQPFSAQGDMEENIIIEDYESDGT
inactive: vemurafenib -0.091 | barasertib 0.131 | [1] 0.017 | [2] 0.07 | [3] -0.214 | [4] -0.027 | saracatinib 0.042 | sotrastaurin -0.004 | alvocidib -0.24 | Tubastatin A -0.041 | defactinib 0.111 | [7] 0.154 | encorafenib 0.094 | [5] 0.026 | alisertib 0.029 | gefitinib 0.022

SELENOK (UniProt Q9Y6D0)
Chain of UniProt Q9Y6D0 (Q9Y6D0 whole entry, looked up): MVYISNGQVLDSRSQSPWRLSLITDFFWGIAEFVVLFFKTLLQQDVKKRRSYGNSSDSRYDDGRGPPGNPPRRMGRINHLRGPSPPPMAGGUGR
active: [4] 0.529
inactive: vemurafenib -0.034 | [8] -0.004 | barasertib -0.022 | volasertib 0.062 | [3] -0.593 | saracatinib -0.021 | alvocidib -0.169 | defactinib 0.123 | [7] -0.001 | alisertib -0.018 | [9] -0.025 | gefitinib 0.006

RMI2 (UniProt Q96E14)
inactive: vemurafenib 0.239 | [1] -0.109 | [2] -0.007 | saracatinib -0.008 | sotrastaurin -0.01 | Tubastatin A -0.146 | [6] -0.074 | defactinib 0.265 | [7] 0.007 | encorafenib -0.054 | [5] -0.021

RNASEH2B, A0A1B0GUE7
inactive: [8] -0.061 | volasertib -0.064 | alisertib 0.04 | [9] 0.039 | gefitinib -0.028

RNF170 (UniProt Q96K19)
inactive: vemurafenib -0.08 | [8] 0.02 | barasertib 0.189 | volasertib -0.131 | [3] -0.015 | [4] 0.09 | saracatinib -0.201 | alvocidib 0.371 | [6] -0.137 | defactinib 0.027 | [7] -0.067 | alisertib 0.055 | [9] 0.07 | gefitinib 0.037
